Shiga inhibitor = Shiga toxin inhibition; Vero cells, Shiga toxin protein synthesis inhibition reporter; inhibition, % at 38.7 µM; 290,000 compounds, 9.2% hits; AID 2315; in the data active means inhibition mostly above about 28%, no sharp cut-off; inactive means mostly below about 43%
Pf growth 48h = P. falciparum growth inhibition at 48 hours (one generation). P. falciparum luciferase growth in erythrocytes, 48 h. 310,000 compounds, 5.9% hits. Potency, µM (highest dose often 28.7 µM), hits mostly inhibitors
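Read-out is firefly luciferase luminescence from an integrated reporter in P. falciparum, so falling signal marks reduced parasite growth. Infected erythrocytes were at 2% hematocrit and 0.1% parasitemia (final) in Albumax-supplemented RPMI 1640.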
CHX counter = counter-screen hit for Shiga toxin inhibitors, cycloheximide; cell reporter, cycloheximide protein synthesis inhibition counterscreen; max response, %; 300,000 compounds, 12% hits; AID 2314; in the data active means max response mostly above about 13%, no sharp cut-off; inactive means mostly below about 14%; further: read at 38.3 µM for the half of the compounds with a filed dose
Pf growth 96h = inhibits malaria parasite growth, 96 h | P. falciparum luciferase reporter growth, 96 h | Potency, µM (titrated, usually from 28.7 µM), most hits filed as inhibitors | 320,000 compounds, 6.9% hits | AID 504834
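Luminescence readout: decreased luciferase signal marks inhibited growth of reporter-expressing P. falciparum in infected red cells (2% hematocrit, 0.05% parasitemia final), exposed to compound two generations (96 h, 37 C, 5% CO2).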
Numbers stand for hits; i = inactive; ? = inconclusive; nt = no result given; + = active, no number; [ ] = dose if it differs, or a comment. Rows were chosen to be rich in hits. Some 21% of all compounds tested hit in one or more screens of this group. Unless noted, the call rests on the fitted dose curve; in most records, active means well fitted inhibition curve with a large enough effect; inconclusive means small, poorly fitted or top-dose-only effect, or another doubt; inactive means no such curve, though single readings can be large or run the other way.

SMILES | Shiga inhibitor | Pf growth 48h | CHX counter | Pf growth 96h
O=C(Nc1ccc(NC(=O)C2CC2)nc1)c1ccccc1F | 79.1 | i | 24.2 | i
Cc1ccc(C(=O)Nc2ccnc(-c3cccnc3)n2)cc1 | i | i | 36 | i
CC(=O)c1cnc2cc(-c3ccc(C)cc3)nn2c1C | 13 | i | 26 | i
CCOC(=O)c1cc(-c2ccccc2)sc1NC(=O)CCN1C(=O)c2ccccc2C1=O | i | i | i | ?
COc1ccccc1NC(=O)CNC(=O)c1ccc(Br)o1 | i | i | i | 0.029µM
Cc1cc(-c2ccccc2)nc(N(C)N)c1S(C)(=O)=O | i | ? | i | i
CCOC(=O)c1ccc2ncc(-c3ccccc3)nc2c1 | 122.8 | i | 45.7 | i
Cc1c(C(=O)OCCN2CCCCC2)oc2ccccc12 | i | i | 14 | i
CC(C)(C)N(Cc1ccccc1)C(=O)c1cccs1 | i | i | i | ?
CN(Cc1ccc(F)cc1)C(=O)c1cccc(S(=O)(=O)N2CCN(c3ccc(F)cc3)CC2)c1 | nt | i | nt | ?
Cc1cccc(OCC(=O)Nc2cccc3nsnc23)c1 | i | nt | i | i
Cc1nc2ccccn2c1C(=O)NCc1cccnc1 | i | i | i | i[5.75 µM]
O=C(Oc1ccc(N(C(=O)c2ccncc2)S(=O)(=O)c2ccc(F)cc2)cc1)c1ccncc1 | i | i | i | i
CCS(=O)(=O)N1Cc2ccccc2CC1C(=O)Nc1nc2ccccc2s1 (stereo not given) | + | i | 43 | i
O=C(Cn1cnc2ccccc2c1=O)c1c[nH]c2ccccc12 | i | i | i | 6.6µM
COc1ccc(CCNC(=O)Cn2cnc3ccccc3c2=O)cc1OC | i | i | i | i
O=C(Nc1ccccc1Cl)C(=O)c1cn(CC(=O)N2CCOCC2)c2ccccc12 | 46 | i | 59 | 12µM
Cc1cc(N2CCN(C(=O)c3ccco3)CC2)n2ncnc2n1 | i | i | i | i
Cc1nc2c3ccccc3nc(NNC(=O)CCC(=O)NC(C)C)n2n1 | i | i | i | 6.6µM
COc1ccc(OC)c(S(=O)(=O)NCCS(=O)(=O)N2CCN(c3ccccc3)CC2)c1 | i | ? | i | i
Cc1c(C(=O)NCc2cccnc2)sc2nc(-c3ccc(F)cc3)cn12 | 45 | i | 30 | ?
COc1ccc(C2c3c(oc4c(C)cc(C)cc4c3=O)C(=O)N2Cc2cccnc2)cc1OC (stereo not given) | i | i | i | 9.3µM
O=C(Nc1ccccc1)c1ccc(-c2ccc([N+](=O)[O-])cc2)o1 | 69 | ? | 31 | i
CC1CCCC(C)N1C(=O)CSc1nnc(COc2ccccc2)n1-c1ccccc1 (stereo not given) | i | nt | i | 15µM
CCCCN1C(=O)C2C(c3ccc(OC)cc3O)NC(CC(C)C)(C(=O)O)C2C1=O (stereo not given) | i | nt | i | i
SMILES | Shiga inhibitor | Pf growth 48h | CHX counter | Pf growth 96h
COc1cccc(-n2c(=O)n(Cc3ccccc3)c(=O)c3[nH]cnc32)c1 | i | i | i | i
CCC(=O)c1ccc2c(c1)N(CCCN1CCN(CCO)CC1)c1ccccc1S2 | nt | 2.7µM | nt | 4.8µM
Cc1nc(NC(=O)CCc2ccccc2)ccc1Br | 137 | i | 32 | nt
O=C(Nc1cccc(O)c1)c1cc(-c2cccs2)on1 | 77 | i | 30 | i
O=C(Nc1ccc(Cl)cn1)C1CC1 | i | i | i | i
COc1ccc(Cn2c(SCC#N)nc3ccc(N4CCOCC4)cc3c2=O)cc1 | 124 | i | 58 | i
C=CCSc1nnc2nc3[nH]c4c(C)cccc4c3nn12 | i | ? | i | nt
Cc1ccc(NC(=O)CSc2nnc(COc3ccc(C#N)cc3)n2-c2ccccc2)cc1C | i | ? | i | 10µM
Cc1nn(CCC#N)c(NC(=O)c2ccc(Cl)cc2)c1P(=O)(Nc1ccc([N+](=O)[O-])cc1)N1CCOCC1 (stereo not given) | i | i | i | nt
COc1ccc(C(=O)Nc2ccc(NC(=O)c3ccccc3F)cn2)cc1 | i | i | i | i
O=C(Nc1ccc(NC(=O)C2CCCCC2)nc1)c1cccs1 | 64.6 | ? | 34.7 | i
Cc1cc2[nH]c3c(=O)n(Cc4ccccc4F)ncc3c2s1 | i | nt | i | nt
O=C(O)CC(NC(=O)C12CC3CC(CC(C3)C1)C2)c1ccc(OC2CCCC2)cc1 (stereo not given) | i | i | i | i
Cc1c(C(=O)Nc2ccncc2)sc2nc(-c3ccccc3)cn12 | i | 4.1µM | 18 | ?
Cc1ccc(-c2c(C(=O)N/N=C/c3c[nH]c4ccccc34)nnn2-c2nonc2N)cc1 | i | ? | 22 | ?
O=C(NCCS(=O)(=O)N1CCC2(CC1)OCCO2)c1ccc(F)cc1 | nt | i | nt | i
CCN1CCN(C(=O)c2ccccc2N(Cc2ccccc2)S(=O)(=O)c2ccc(C)cc2)CC1 | i | nt | i | 15µM
CSc1c(C#N)sc(=S)n1-c1ccc(C)cc1 | i | ? | i | 10.4µM
CCc1cccc(NC(=O)CSc2nnc(Cc3ccc(OC)cc3)c(=O)[nH]2)c1 | nt | i | nt | ?
CCc1nnc(NC(=O)CSc2nnc(COc3ccccc3)n2-c2ccc(C)cc2)s1 | i | i | i | i
COc1ccc(S(=O)(=O)N(Cc2ccccc2)c2ccccc2C(=O)O)cc1 | nt | i | i | 13µM
CS/C(N)=N/N=C/c1cc(C)ccc1O | 61 | i | 38 | i
Cc1ccc(C(=O)N(C)CCOc2ccccc2)cc1S(=O)(=O)N1CCOCC1 | nt | i | nt | i
Cc1cc(SCC(=O)N2CCN(C(=O)c3ccco3)CC2)c(C)cc1Br | nt | ? | nt | i
O=[N+]([O-])c1ccc(NC(=S)N2CCc3ccccc32)cc1 | 42 | i | i | ?
SMILES | Shiga inhibitor | Pf growth 48h | CHX counter | Pf growth 96h
Clc1ccc(-c2cnc3ccccc3n2)cc1 | 67.0 | i | 66.9 | i
Cc1ccc(Cn2nc(C)c(NC(=O)CSc3nc4c(c(C(F)(F)F)n3)CCc3ccccc3-4)c2C)cc1 | i | ? | i | ?
Cc1nc2nc(NC(=O)c3ccco3)[nH]n2c(=O)c1C | i | i | i | ?
COc1ccc(NC(=O)CN2c3cccc4cccc(c34)S2(=O)=O)c(OC)c1 | i | ? | 14 | nt
Cc1cccc(CSc2nc3[nH]ncc3c(=O)[nH]2)c1 | i | i | i | i
CC(=O)CCc1ccccc1 | nt | ? | nt | i
Cc1ccccc1C(=O)Nc1ccccc1NC(=O)c1ccccc1Br | i | ? | i | i
CCOc1cc(/C=N/NC(=O)C(=O)N/N=C/c2ccc(O)c(OCC)c2)ccc1O | i | i | i | i
CC(=O)N1c2ccccc2Oc2cc3ccccc3cc21 | i | 1.9µM | 26 | ?
O=C(Oc1ccc(N(C(=O)c2ccncc2)S(=O)(=O)c2ccc(Cl)cc2)cc1)c1ccncc1 | i | i | i | 2.6µM
O=C(NCc1ccc(Cl)cc1)c1cc(S(=O)(=O)N2CCCCC2)c[nH]1 | i | ? | i | i
CCOC(=O)c1c(S(=O)(=O)N2CCCC(C)C2)c(C)n(C)c1C (stereo not given) | i | ? | i | ?
O=C(Nc1ccc2c(c1)Cc1ccccc1-2)c1cccnc1 | 89 | i | 36 | i
CCc1ccccc1S(=O)(=O)c1c(C)cc(C)nc1Cl | i | i | i | i

Screening results from PubChem.
